Measurements as given in ChEMBL document CHEMBL3433997, “St. Jude Leishmania screening dataset” (2016).

Experiments:
Format in all cases: functional
[1] = biological target: Solute carrier family 2, facilitated glucose transporter member 1 (Homo sapiens) (UniProt P11166); test: ST_JUDE_LEISH: Cytotoxicity at 2uM final concentration against transgenic Leishmania Mexicana promastigotes LmGLUT1 that are glucose transport deficient and complemented with the human glucose transporter GLUT1. Activity is measured by DNA content using SYBR green in vitro
[2] = biological target: Hexose transporter 1 (Plasmodium falciparum) (UniProt O97467); test: ST_JUDE_LEISH: Cytotoxicity at 2uM final concentration against transgenic Leishmania Mexicana promastigotes LmPfHT that are glucose transport deficient and complemented with the Plasmodium falciparum hexose transporter. Activity is measured by DNA content using SYBR green in vitro
[3] = biological target: Glucose transporter (Leishmania mexicana) (UniProt O61059); test: ST_JUDE_LEISH: Cytotoxicity at 2uM final concentration against transgenic Leishmania Mexicana promastigotes LmGT2 that are glucose transport deficient and complemented with the L. Mexicana glucose transporter 2. Activity is measured by DNA content using SYBR green in vitro

Chain of Solute carrier family 2, facilitated glucose transporter member 1 (Homo sapiens) (P11166 whole entry): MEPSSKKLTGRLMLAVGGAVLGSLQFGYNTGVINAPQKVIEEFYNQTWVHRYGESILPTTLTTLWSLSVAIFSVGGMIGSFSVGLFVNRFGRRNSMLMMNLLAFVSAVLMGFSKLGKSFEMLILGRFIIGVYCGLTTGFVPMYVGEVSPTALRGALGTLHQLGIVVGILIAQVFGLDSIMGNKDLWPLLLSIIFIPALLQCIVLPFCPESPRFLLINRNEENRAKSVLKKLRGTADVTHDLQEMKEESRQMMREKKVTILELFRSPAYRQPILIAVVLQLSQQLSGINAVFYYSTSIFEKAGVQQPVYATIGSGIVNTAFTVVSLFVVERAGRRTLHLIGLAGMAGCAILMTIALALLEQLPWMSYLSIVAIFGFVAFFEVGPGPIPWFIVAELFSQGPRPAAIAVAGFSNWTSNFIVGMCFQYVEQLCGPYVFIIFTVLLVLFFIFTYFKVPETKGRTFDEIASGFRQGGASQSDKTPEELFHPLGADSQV

| Compound | inhibition [1] | inhibition [2] | inhibition [3] |
| --- | --- | --- | --- |
| Oc1ccc2[nH]cc(C3CCN(CCC(c4ccccc4)c4ccccc4)CC3)c2c1 | 4.66% | 3.07% | 4.21% |
| O=C(Cc1cccs1)NCC(c1ccccc1Cl)c1c[nH]c2ccccc12 (centres undefined) | 2.89% | 0.74% | 1.14% |
| COc1cc(NC(=O)c2cc([N+](=O)[O-])ccc2NC(=O)CNC2CCCCC2C)cc(OC)c1 (centres undefined) | 7.57% | 2.04% | 1.96% |
| Cc1cc(Nc2ccc(Cl)cc2)n2nc(C(F)(F)F)nc2n1 | 0.02% | 0.17% | 0.13% |
| O=C(NCCN1CCCC1)c1ccc(-c2ccc(-c3nc4cc(C(F)(F)F)ccc4[nH]3)s2)cc1 | 3.7% | 2.28% | 3.38% |
| CCCCc1ccc(C(=O)Nc2ccc3nc(N4CCN(CC)CC4)cc(C)c3c2)cc1 | -2.18% | -0.16% | -1.24% |
| Cc1noc(-c2ccc(N3CCC(C(=O)N4CCN(C(C)C)CC4)CC3)cc2)n1 | 1.72% | 2.07% | 2% |
| Oc1ccc(CCNc2nc(NCCCOc3ccccc3-c3ccc(C(F)(F)F)cc3)nc(N3CCNCC3)n2)cc1 | -0.03% | -1.9% | -0.21% |
| COc1ccc2nccc([C@@H](O)CN3CCC(NC(=O)C(c4cc5ccccc5o4)N4CCN(c5ccc(F)cc5)CC4)CC3)c2c1 (some centres undefined) | 2.59% | 1.79% | 0.13% |
| Fc1cccc(COc2ccc(Nc3ncnc4sc(C#CC5CCCCN5)cc34)cc2Cl)c1 (centres undefined) | 3.03% | 1.13% | -0.16% |
| COc1ccc2ccccc2c1CON1C(=N)N=C(N)NC1(C)C | 1.59% | 1.46% | 1.5% |
| CC(C)c1cc(C(=O)N[C@@H](Cc2ccccc2)[C@H](O)CNC2CCCCC2)cc(N2CCCC2=O)c1 | 2.19% | 1.07% | 2.18% |
| CCCCCCCCNCc1c(O)ccc2ccccc12 | 3.46% | 3.25% | 5.48% |
| N#Cc1ccc2[nH]cc(CN3CCC4(CC3)CN(CCNCc3ccccc3)C(=O)O4)c2c1 | 4.35% | 4.4% | -0.76% |
| O=C(c1cccs1)N1CCN(c2ccc([N+](=O)[O-])c(NC3CC3)c2)CC1 | 1.35% | 0.57% | 1.6% |
| Cc1cc(NCCC(=O)NCc2cccc(F)c2)nc(Nc2ccccc2)n1 | 8.44% | 7.08% | -6.28% |
| NC1CCN(c2nc(NCCCc3ccc(O)cc3)nc(NCc3cccc4ccccc34)n2)CC1 | 0.21% | -3.11% | 2.63% |
| CCCCc1ccc(C(=O)Nc2ccc3nc(N4CCN(C)CC4)cc(C)c3c2)cc1 | 2.19% | 3.48% | 3.48% |
| N#Cc1ccc2c(c1)CN(CCC1CCC(NC(=O)c3cc4cnccc4[nH]3)CC1)CC2 (centres undefined) | 5.36% | 3.42% | 3.7% |
| COc1ccc(Oc2ccc(Nc3ccnc4ccc(C(F)(F)F)cc34)cc2)cc1OC | 7.8% | 6.26% | 12.3% |
| Cc1cc(Nc2ccnc(-c3ccc(Cl)cc3)n2)ccn1 | 7.95% | 8.43% | 8.52% |
| Nc1nc(N)c2c(ccc3nn(C4CCCC4)cc32)n1 | 10.1% | 9.8% | 5.28% |
| CCN(CC)CCNc1cc(C)nc(NC(=N)Nc2ccc(Cl)cc2)n1 | 6% | 6.42% | 5.89% |
| CCN(CC)S(=O)(=O)c1ccc(C=CC(=O)Nc2cc(Cl)ccc2N2CCOCC2)cc1 | 6.36% | 4.63% | 5.02% |

| Compound | inhibition [1] | inhibition [2] | inhibition [3] |
| --- | --- | --- | --- |
| COc1ccc2nccc([C@@H](O)CN3CCC(NCC(=O)Nc4cc(F)cc(F)c4)CC3)c2n1 | 37.8% | 47.2% | 58.1% |
| CCCS(=O)(=O)c1nc(S(=O)(=O)c2ccc(Cl)cc2)c(N2CCCCC2)s1 | 0.14% | 0.19% | -1.01% |
| O=C(NCc1cccc(CN2CCOCC2)c1)c1cc(Br)cc(N2CCN(c3ccncc3)CC2)c1 | 0.32% | 0.81% | 0.57% |
| COc1ccccc1CCNc1nc(C)cc(N[C@@H](Cc2ccccc2)C(=O)NCc2cccs2)n1 | 2.42% | 2.49% | 0.42% |
| Cc1[nH]c(C)c(-c2ccc(OCCOc3ccc(C(F)(F)F)cn3)cc2)c(=O)c1Br | -0.58% | 1.5% | -1.93% |
| CCC[C@@H]([C@@H](CC1CCCCC1)C(=O)N[C@H](C(=O)Nc1ccccn1)[C@H](C)CC)N(O)C=O | 3.49% | 3.35% | 2.88% |
| Cc1cc(CNC(=O)[C@H](CC2CCCCC2)Nc2ccc(C#N)c3ccccc23)c(C(F)(F)F)o1 | 1.15% | 1.57% | -1.16% |
| O=C(Nc1cc(C(F)(F)F)cc(C(F)(F)F)c1)c1cccc([N+](=O)[O-])c1 | 3.73% | 4.66% | 2.84% |
| CN(C)CCC=C1c2ccccc2Sc2c(O)cc(Cl)cc21 | -0.51% | 4.06% | 1.71% |
| CN(CCO)Cc1ccc(-c2ccc(NS(=O)(=O)c3cccc4cccnc34)cc2)cc1 | 75.1% | 81.8% | 80.8% |
| Oc1ccc(CN2CCC(N3CCN(CCc4ccccc4)CC3)C(O)C2)cc1Cl (centres undefined) | 1.3% | -0.2% | 2.61% |
| CN(C)C(CNC(=O)c1cc(-c2ccncc2)c(-c2ccc(NC(=O)Nc3cccc(Cl)c3)cc2)o1)c1ccccc1 (centres undefined) | 1.5% | 2.82% | 0.81% |
| Cc1cc2[nH]c(-c3ccc(C(=O)NCCCN4CCN(c5cccc(Cl)c5)CC4)cc3)nc2cc1Cl | 1.69% | 3.45% | -1.01% |
| C=CCOC(=O)N1CCC(CNCc2cccc(-c3cccc(-c4nc5cc(F)ccc5[nH]4)c3)c2)C1 (centres undefined) | 1.39% | 0.9% | -0.93% |
| O=C(c1ccc(-c2ccc(Cl)cc2)o1)N1CCc2cc3nccc(N4CCN5CCC[C@H]5C4)c3cc21 | -1.09% | 0.64% | 0.64% |
| Fc1ccc2[nH]c(-c3cccc(-c4cccc(CNCCc5ccncc5)c4)c3)nc2c1 | 11.1% | 10.6% | 12.9% |
| Cc1cc(NC(=O)NC(=N)N)ccc1Cl | 6.27% | 5.72% | 3.21% |
| O=C(NCCN1CCCCC1)N1CCCN(c2ncnc3cc(-c4ccccc4)sc23)CC1 | 2.21% | 1.64% | 2.05% |
| CC(NCCc1cccc(Cl)c1)C(O)c1ccc(OCCCCCCOc2ccc(C(O)C(C)NCCc3cccc(Cl)c3)cc2)cc1 (centres undefined) | 38.2% | 69.9% | 24.4% |
| CCn1ncc2c(N3CCCC3=O)cc(C(=O)N[C@@H](Cc3ccccc3)[C@H](O)CNC(C)(C)c3cccc(C(F)(F)F)c3)cc21 | -0.71% | 0.84% | 5.42% |
| CCOC(=O)c1ccc2[nH]c(-c3ccc(C(=O)NC4CCN(Cc5ccccc5)CC4)s3)nc2c1 | 4.45% | 4.85% | 0.16% |
| Cc1cc(=O)[nH]c(-n2nc(C)cc2NC(=O)CC(c2ccccc2)c2ccccc2)n1 | 14.8% | 23.1% | -1.63% |
| COc1ccc(Nc2ncc3c(-c4cccc(NC(=O)Cc5cccc(F)c5)c4)c[nH]c3n2)cc1OC | 5.69% | 3.23% | 4.39% |
| COc1cc2c(OC)cccc2cc1CNCCCCCCNCc1cc2cccc(OC)c2cc1OC | 0.11% | 6.08% | -0.11% |
